Screening results deposited in PubChem by National Center for Advancing Translational Sciences (NCATS).
RORgamma inh = ROR gamma (mouse) transcription inhibition | P51450 | Drosophila S2 Gal4-RORgamma UAS-luciferase reporter, 20 h | Potency, µM (highest dose often 53.6 µM), for inactives: top-dose activity change, negative = inhibition, actives largely listed as inhibitors | 5.4% of 310,000 active; also: % is scaled to controls: 0 for no effect and ±100 for the full control effect; nearly all actives have a fitted effect of over 60% in size
Target sequence (P51450 whole entry, looked up, the tested form may be a part): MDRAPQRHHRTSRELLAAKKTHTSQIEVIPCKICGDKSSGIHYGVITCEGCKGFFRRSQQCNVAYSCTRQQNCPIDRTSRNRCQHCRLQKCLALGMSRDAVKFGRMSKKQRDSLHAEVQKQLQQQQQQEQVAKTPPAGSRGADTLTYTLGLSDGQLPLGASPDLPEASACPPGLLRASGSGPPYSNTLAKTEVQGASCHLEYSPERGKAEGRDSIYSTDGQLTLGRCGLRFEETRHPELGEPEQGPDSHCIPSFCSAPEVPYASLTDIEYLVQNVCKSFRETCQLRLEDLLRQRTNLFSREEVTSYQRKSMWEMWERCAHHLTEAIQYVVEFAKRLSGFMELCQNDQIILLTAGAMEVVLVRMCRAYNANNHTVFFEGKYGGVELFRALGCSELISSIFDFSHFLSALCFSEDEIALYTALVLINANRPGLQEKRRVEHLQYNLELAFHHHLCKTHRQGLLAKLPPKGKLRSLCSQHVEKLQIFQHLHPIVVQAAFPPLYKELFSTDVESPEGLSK
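In this cell-based reporter format, copper sulfate (700 uM final) drives Gal4–ROR gamma fusion expression from a metallothionein promoter in Drosophila Schneider cells; compounds preincubated 1 hr, reporter read after 20 hr at ambient temperature.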
ATXN viability = viability counter-screen for ATXN expression inhibitors | 0.49% of 400,000 active | S2 cells (HEK-293 line with an ATXN2-luciferase reporter) viability, CellTiter-Fluor protease fluorescence, 24 h | Potency, µM (doses to about 56.7 µM), actives largely listed as cytotoxic | AID 651635; also: nearly all actives have a fitted effect of over 40% in size
TGFb SMAD3 inh = inhibitors of TGF-b signaling. HepG2 CAGA-GFP TGF-b/SMAD3 reporter, GFP fluorescence, 18 h; TGF-beta stimulated, 500 pg/mL final. Potency, µM (top dose mostly 46.1 µM), for the others: at the highest dose activity, negative = inhibition, actives largely listed as inhibitors. 1.2% of 410,000 active. AID 588855; also: % is scaled to controls: 0 for no effect and ±100 for the full control effect; nearly all actives have a fitted effect of over 65% in size
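TGF-beta reporter screen: HEPG2 CAGA-GFP, 1% FBS, 500 pg/mL TGF-beta final, 18 h; per-cell GFP summed per well; curves fitted and categorized by class.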
HepG2 tox = kills HepG2 cells in TGF-b inhibitor counter-screen. HepG2 CAGA-GFP viability, ATP luminescence, 18 h. Potency, µM (series often up to 46.1 µM), for inactives: at the highest dose activity change, negative = cytotoxicity, most hits filed as cytotoxic. 0.76% of 410,000 active. AID 588856
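HepG2 CAGA-GFP cells (1000/well, DMEM with 1% FBS) received compound, then TGF-beta at 500 pg/mL final, and were incubated 18 hours at 37 degrees C. Viability was read by CellTiter-Glo luminescence. Media-only wells were set as complete cell-killing and DMSO as no toxicity.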
ATXN2 expr inh = ATXN2 expression inhibition | HEK-293 ATXN2-luciferase reporter, luminescence, 24 h | Potency, µM (titrated, usually from 57 µM), inactives show top-dose activity change, negative = inhibition, actives largely listed as inhibitors | 0.72% of 360,000 active; also: % is scaled to controls: 0 for no effect and ±100 for the full control effect; nearly all actives have a fitted effect of over 55% in size
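ATXN2-luciferase reporter cells (luciferase flanked by upstream and downstream ATXN2 gene portions) were treated 24 h at 37 °C with compounds at up to 57 uM. SteadyGlo luminescence gave expression; GF-AFC fluorescence gave viability.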
Gal4-VP16 FLuc = Gal4-VP16 reporter inhibition counter-screen; Potency, µM (series often up to 53.6 µM), for the others: top-dose activity, negative = inhibition, usual class: inhibitors; AID 2546; 3.5% of 310,000 active; Drosophila S2 Gal4-VP16 UAS-luciferase, luminescence, 20 h;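 also: Gal4-VP16 expression switched on by copper sulfate through the metallothionein promoter; % is scaled to controls: 0 for no effect and ±100 for the full control effect; nearly all actives have a fitted effect of over 50% in size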
* = called active by the depositor; ! = a repeat was not active; [ ] = another dose, or the depositor's remark. Only some compounds are listed: those with a hit (about 6.3% of all), similar ones and a draw of the others. Calls follow the shape of the dose curve; as a rule, active = well fitted curve in the direction sought with a large enough effect; inconclusive = small, poorly fitted or top-dose-only effect, or another doubt; inactive = no such curve, though single readings can be large; an effect the other way counts as inactive or inconclusive. Potency is read from the fitted curve at half-maximal effect.

`COc1ccc(COC(=O)CCc2cc(OC)c(OC)c(OC)c2)cc1F` gave ATXN viability inactive, TGFb SMAD3 inh 5.1%, HepG2 tox 13.8% and ATXN2 expr inh -1.4%.
`Cc1oc(-c2cccc3ccccc23)nc1CN1CCC[C@H]1CO` gave RORgamma inh 7.08µM*, ATXN viability inactive, TGFb SMAD3 inh -6.0%, HepG2 tox -19.8%, ATXN2 expr inh -21.7% and Gal4-VP16 FLuc inconclusive.
COc1ccc(N2CCN(CC(=O)Nc3nnc(-c4ccccc4)s3)CC2)cc1 was read as RORgamma inh 10µM*, ATXN viability inactive, TGFb SMAD3 inh -17.6%, HepG2 tox -2.6%, ATXN2 expr inh -0.5% and Gal4-VP16 FLuc inconclusive.
CC(=O)Nc1ccc(NC(=S)NC(=O)c2ccc(-c3ccccc3)cc2)cc1 was read as ATXN viability inconclusive, TGFb SMAD3 inh -11.7%, HepG2 tox -19.0% and ATXN2 expr inh -6.2%.
O=C(NC(=S)NCCc1ccccc1)c1ccccc1 was read as RORgamma inh 5.62µM*, ATXN viability inactive, TGFb SMAD3 inh 2.1%, HepG2 tox -9.6%, ATXN2 expr inh 62.5% and Gal4-VP16 FLuc inconclusive.
For CCOC(=O)c1cc(-c2ccccc2)nc2c1c(C)nn2-c1ccccn1 the results were RORgamma inh 3.98µM*, ATXN viability inactive, TGFb SMAD3 inh inconclusive, HepG2 tox -37.4%, ATXN2 expr inh 9.7% and Gal4-VP16 FLuc 11.2µM*.
`O=C(NCc1cccnc1)NC1(C(F)(F)F)Oc2ccccc2O1` gave RORgamma inh 10µM*, ATXN viability inactive, TGFb SMAD3 inh -17.6%, HepG2 tox -26.1%, ATXN2 expr inh 12.1% and Gal4-VP16 FLuc inconclusive.
For Cc1ccc(C)c(-c2cc(C(=O)Nc3nccs3)c3ccccc3n2)c1 the results were RORgamma inh 12.6µM*, ATXN viability inactive, TGFb SMAD3 inh -10.7%, HepG2 tox -5.8%, ATXN2 expr inh -14.2% and Gal4-VP16 FLuc inconclusive.
COC(=O)c1ccc(C(=O)NC(=S)Nc2nc3c(s2)CC(C)CC3)cc1 (configuration not stated) was read as RORgamma inh 1µM*, ATXN viability inactive, TGFb SMAD3 inh -15.6%, HepG2 tox -13.8%, ATXN2 expr inh 39.4% and Gal4-VP16 FLuc 2µM*.
`CN1CCn2cnc(C(=O)NCCCCCNC(=O)OC(C)(C)C)c2C1=O` gave ATXN viability inactive, TGFb SMAD3 inh -3.9%, HepG2 tox 7.2% and ATXN2 expr inh -8.2%.
For O=C(/C=C/c1ccccc1)Nc1nnc(-c2ccco2)o1 the results were RORgamma inh 2.24µM*, ATXN viability inactive, TGFb SMAD3 inh -3.4%, HepG2 tox -27.0%, ATXN2 expr inh -5.2% and Gal4-VP16 FLuc 5.01µM*.
For Cc1ccc(C2Nc3ccccc3-n3c(-c4ccccc4)c4c(=O)n(C)c(=O)n(C)c4c32)cc1 (configuration not stated) the results were ATXN viability inactive, TGFb SMAD3 inh 2.2%, HepG2 tox -13.2% and ATXN2 expr inh 3.9%.
For CCN(CC)C(=O)c1sc2c(c1C)c(=O)n(-c1ccc(Cl)c(Cl)c1)c(=O)n2Cc1cc(=O)n2c(C)cccc2n1 the results were ATXN viability inactive, TGFb SMAD3 inh -28.1%, HepG2 tox -4.1% and ATXN2 expr inh -10.8%.
Screening Cc1ccc(Cc2cnc(N3C(=N)SC(C)C3=O)s2)cc1 (configuration not stated) returned RORgamma inh 5.01µM*, ATXN viability inconclusive, TGFb SMAD3 inh inconclusive, HepG2 tox -11.9%, ATXN2 expr inh inconclusive and Gal4-VP16 FLuc 3.16µM*.
Cc1c(C(=O)NCc2ccco2)cnn1-c1ncc2c(n1)-c1ccccc1CC2 was read as ATXN viability inactive.
For COc1ccc(OC)c(S(=O)(=O)Nc2ccc(-c3ccc4nncn4n3)cc2)c1 the results were ATXN viability inactive, TGFb SMAD3 inh -0.7%, HepG2 tox 7.94µM* and ATXN2 expr inh -16.2%.
Screening COc1ccccc1NC1=C(C)C(=O)CC1 returned RORgamma inh 12.6µM*, ATXN viability inactive, TGFb SMAD3 inh -11.2%, HepG2 tox -29.1%, ATXN2 expr inh 48.3% and Gal4-VP16 FLuc -4.1%.
CN(Cc1ccc(F)cc1)Cc1nc(CCc2ccccc2)no1 was read as RORgamma inh 1.1%, ATXN viability inactive, TGFb SMAD3 inh 5.9%, HepG2 tox -54.5%, ATXN2 expr inh -20.1% and Gal4-VP16 FLuc -7.7%.
`C=CCN(CC=C)C(=O)c1ccc2nc(Cc3ccc(OC)c(OC)c3)oc2c1` gave RORgamma inh inconclusive, ATXN viability inactive, TGFb SMAD3 inh inconclusive, HepG2 tox -19.0%, ATXN2 expr inh 2.0% and Gal4-VP16 FLuc 12.6µM*.
Cc1ccc(Nc2c(-c3ccccn3)nc3ccc(C)cn23)cc1 was read as RORgamma inh 12.6µM*, ATXN viability inconclusive, TGFb SMAD3 inh inconclusive, HepG2 tox -7.2% and Gal4-VP16 FLuc inconclusive.
C=CCNC(=S)/N=c1/scc(C)n1C was read as RORgamma inh inconclusive, ATXN viability inactive, TGFb SMAD3 inh -23.5%, HepG2 tox -14.7%, ATXN2 expr inh 28.8% and Gal4-VP16 FLuc -0.8%.
COc1ccc(C2CC(c3ccccc3)=NN2c2ccc(S(N)(=O)=O)cc2)cc1 (configuration not stated) was read as RORgamma inh 21.0%, TGFb SMAD3 inh inconclusive, HepG2 tox -43.9%, ATXN2 expr inh -3.4% and Gal4-VP16 FLuc -23.1%.
`CCOC(=O)Cc1csc(NC(=O)Cc2ccc(Cl)cc2)n1` gave RORgamma inh 44.1%, ATXN viability inactive, TGFb SMAD3 inh -19.0%, HepG2 tox -15.5%, ATXN2 expr inh -19.2% and Gal4-VP16 FLuc -12.1%.
CCN(CC)S(=O)(=O)c1ccc(C(=O)NNc2nc(-c3ccccc3)c3cc(Br)ccc3n2)cc1 was read as RORgamma inh 20µM*, ATXN viability inactive, TGFb SMAD3 inh 7.1%, HepG2 tox -9.6%, ATXN2 expr inh -1.7% and Gal4-VP16 FLuc inconclusive.
`Cc1ccc(NC2=CC(=O)c3sc(C)nc3C2=O)cc1` gave RORgamma inh 2.24µM* and Gal4-VP16 FLuc 2.51µM*.
O/N=C/c1cn(-c2ccccc2)nc1-c1cccnc1 was read as RORgamma inh 12.2%, ATXN viability inactive, TGFb SMAD3 inh -13.4%, HepG2 tox 1.5%, ATXN2 expr inh -36.3% and Gal4-VP16 FLuc 0.6%.
`Clc1ccc(OCCSCc2nc3ccccc3[nH]2)cc1` gave RORgamma inh 5.01µM*, ATXN viability inactive, TGFb SMAD3 inh 2.9%, HepG2 tox -10.8%, ATXN2 expr inh inconclusive and Gal4-VP16 FLuc 5.01µM*.
`CCCCOc1ccccc1NC(=O)CC1Nc2ccccc2NC1=O` (configuration not stated) gave RORgamma inh 10µM*, ATXN viability inactive, TGFb SMAD3 inh -28.7%, HepG2 tox -54.6%, ATXN2 expr inh -20.0% and Gal4-VP16 FLuc inconclusive.
